# Source: PubChem (several laboratories)
# SSB-PriA inh = blocks PriA binding to SSB C-terminal tail; inhibition, % at 33 µM; hit rate 0.6% among 430,000; AlphaScreen SSBct-PriA binding, biotinylated peptide; AID 1272365; in the data active = inhibition mostly above about 37%, no sharp cut-off; inactive = mostly below about 20%;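 note: plate controls were negative control peptide for no effect and reference peptide for full effect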
# Sa RN4220 lethal = kills Staphylococcus aureus RN4220. AID 1259311. hit rate 0.33% among 330,000. inhibition, % (test concentration not listed). S. aureus RN4220 growth, OD600, 16 h; in the data active = inhibition above about 85%;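 note: plate controls were untreated cells for no effect and reference antibiotic for full effect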
# ugtP null kill = growth inhibition of S. aureus ugtP deletion strain; hit rate 0.54% among 330,000; growth inhibition, % (test concentration not listed); AID 1259309; S. aureus RN4220 ugtP deletion, OD600 growth, 16 h; in the data active = growth inhibition above about 68%;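 note: plate controls were untreated wells for no effect and antibiotic for full effect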
# Mtb hypoxia rep = Mtb hypoxia fluorescent reporter inhibition; fluorescence inhibition, % (concentration not given with the values); AID 1159583; M. tuberculosis hypoxia-regulated fluorescent reporter, fluorescence; hit rate 0.1% among 300,000; in the data active = fluorescence inhibition mostly above about 23%, no sharp cut-off; inactive = mostly below about 17%
# Starred values were filed as active, the others as inactive; · = no result shown; ! = not active in a repeat. Rows were chosen to be rich in hits. Some 1.1% of all compounds tested hit in one or more screens of this group.
SMILES,SSB-PriA inh,Sa RN4220 lethal,ugtP null kill,Mtb hypoxia rep
O=C1CS/C(=N\N=C2\NC(=O)C(CC(=O)c3ccc(F)cc3)S2)N1 (configuration not stated),46*,·,·,·
C/C=C/c1ccc(OCCn2c(C3CC(=O)N(c4ccccc4OC)C3)nc3ccccc32)c(OC)c1 (configuration not stated),-20,·,·,·
CCOc1ccccc1NC(=O)Cn1nc(-c2cccs2)c2sc(N3CCCCC3)nc2c1=O,0,·,·,·
CC1CCc2c(sc(NC(=O)CSc3ccc(Cl)cc3)c2C(N)=O)C1 (configuration not stated),3,·,·,·
CCC(C)Nc1c([N+](=O)[O-])cc(C)cc1[N+](=O)[O-] (configuration not stated),53*,12,-8,10
CC1CN(C)C(C)CC1OC(=O)C(c1ccccc1)c1ccccc1 (configuration not stated),-5,1,86*,4
Cc1[nH]nc2c1C1(C(=O)N(Cc3ccc(Cl)cc3)c3ccccc31)C(C#N)=C(N)O2 (configuration not stated),8,15,-22,6
CC(C)CC(NC(=O)OCc1ccccc1)C(=O)NC(Cc1ccccc1)C(=O)CCl (configuration not stated),-12,·,·,·
O=C(c1cc(-c2cccnc2)on1)N1CCN(c2ccc(-n3cncn3)nn2)CC1,2,·,·,·
O=C(O)CC1CSc2nccc(=O)n21 (configuration not stated),-2,·,·,·
Cc1cc(N2C(=O)C(O)=C(C(=O)c3ccco3)C2c2cccnc2)no1 (configuration not stated),·,5,6,-1
CCOC(=O)c1ccc(NC(=O)/C=C/c2ccc(OC(=O)c3ccccc3F)cc2)cc1,-14,·,·,·
CSC1CC2CCC(C1)N2C(=O)c1ccc(C(C)(C)C)cc1 (configuration not stated),7,·,·,·
O=C(Nn1c(COc2ccccc2)nc2ccccc2c1=O)C(Cl)(Cl)Cl,-6,100*,100*,12
COc1ccc(-c2nnc3ccc(OCCNC(=O)c4cc(OC)cc(OC)c4)nn23)cc1,-14,·,·,·
CN1C(=O)C2(C(C#N)=C(N)Oc3n[nH]c(-c4ccc(Cl)cc4)c32)c2ccccc21 (configuration not stated),-4,98*,75,·
COc1ccc(CNc2nc3nc(C)c(Cl)c(=O)n3[nH]2)cc1,-8,3,10,23*
O=C(Nc1nc(-c2ccccn2)cs1)c1ccc(Br)s1,56*,54,34,25
CCOc1ccc(NC(=S)Nc2ccc(F)cc2)cc1,-1,2,3,·
CCOc1ccc(Nc2nc(N3CCCCC3)nc(N3CCCCC3)n2)cc1,-7,-2,92*,7
COC(=O)C(O)(NC(=O)c1ccncc1)C(F)(F)F (configuration not stated),0,84*,76,-7
CCCCOc1ccc(C(=O)OC2CC(C)N(C)CC2C)cc1 (configuration not stated),-4,5,98*,15
COc1cccc(-c2ccc3nnc(SCC(=O)Nc4nc(C)cs4)n3n2)c1,-20,·,·,·
O=C(Cc1cc(=O)[nH]c(SCc2cccc(Cl)c2)n1)NCCC1=CCCCC1,40*,·,·,·
Cc1cccc(-c2nnc(SCC(=O)Nc3cc(C)ccc3C)n2-n2cccc2)c1,-7,·,·,·
SMILES,SSB-PriA inh,Sa RN4220 lethal,ugtP null kill,Mtb hypoxia rep
CN(C)CCCN(C(=O)c1ccc(S(=O)(=O)N(C)Cc2ccccc2)cc1)c1nc2c(F)cccc2s1,39*!,-3,-2,0
O=C(Nc1ccc(C(F)(F)F)cc1[N+](=O)[O-])c1ccccc1,68,·,·,·
CC(C)CCn1c2ccccc2c2cc(CC(N)=O)ccc21,4,-3,83*,-1
CCCCOc1ccc(Cc2c(Cl)nc(SC)nc2N2CCOCC2)cc1,-6,-2,92*,8
Cc1[nH]c(=S)c(C#N)c(-c2ccc(Br)cc2)c1C(=O)Nc1ccccc1,1,·,·,·
Nc1cc2cccnc2c2ncccc12,152*,·,·,·
O=C(CCCn1nnnc1CN1CCOCC1)N1CCC(c2ccc(F)cc2)C1 (configuration not stated),39*,1,-1,-4
O=C(NC[C@H](O)c1ccoc1)C(=O)Nc1ccc(OC(F)(F)F)cc1,0,·,·,·
Cc1ccc(NC(=O)Nc2ccn3nccc3c2)cc1C,-2,·,·,·
COc1cccc(-c2c(-c3cc(OC)cc(OC)c3)n(C)c3ccc(-c4cnc(OC)nc4)cc23)c1,-14,2,7,15
Cc1ccc(C(C)C)c(OCc2nn(CC(=O)c3ccc(OC(F)F)cc3)c3[n+]2CCCCC3)c1,1,100*,95*,·
CCCc1cc(=O)[nH]c2nnc(SCc3c(F)cccc3Cl)n12,-17,·,·,·
Cc1ccc(CC2SC(=NC(=N)N)NC2=O)cc1 (configuration not stated),-15,·,·,·
Clc1ccc(CSc2cccc3cccnc23)cc1Cl,46,·,·,·
O=C(NCCCn1ccnc1)C(=O)NCC1OCCN1S(=O)(=O)c1ccccc1 (configuration not stated),43*,·,·,·
CN(CC(=O)Nc1ccccc1Br)C(=O)c1ccccc1Sc1ccccc1C#N,-12,9,1,25*
COc1ccc(C(=O)Nc2nc(CC(=O)NCc3cccs3)cs2)cc1OC,-4,·,·,·
O=C(Nc1nnc(-c2ccc(Cl)cc2)o1)c1nc2ccccc2s1,-9,100*,99*,6
CCCCCn1c(=O)c(C(=O)Nc2ccccn2)c(O)c2ccccc21,-17,100*,100*,12
CN(C)C(=O)Cn1cc(-c2ccc(F)cc2)cn1,38*,·,·,·
OCC#CCSc1nnc(-c2cccc3ccccc23)o1,-35,9,-5,54*
Cc1cccc(N=Cc2[nH]c3ccc(Br)c(Cl)c3c2O)c1,-16,35,100*,19
CCN(C(=O)COC(=O)c1nc(Cl)ccc1Cl)c1c(N)n(Cc2ccccc2)c(=O)[nH]c1=O,9,3,-1,30*
CCOc1ccc(NCc2ccccc2OCc2cccc(F)c2)cc1,-2,-1,92*,13
CN(C)S(=O)(=O)c1ccc(C(=O)Nc2nnc(Cc3cccs3)o2)cc1,74*,·,·,·
SMILES,SSB-PriA inh,Sa RN4220 lethal,ugtP null kill,Mtb hypoxia rep
OC(CNCC1CCCO1)Cn1c2ccc(Cl)cc2c2cc(Cl)ccc21 (configuration not stated),16,48,-19,14
CCc1ccc(N=c2c([N+](=O)[O-])nn(-c3ccccc3)n2O)cc1,70*,-6,47,9
O=C(COc1ccc2ccccc2c1)NCC(c1cccs1)N1CCc2ccccc21 (configuration not stated),-4,·,·,·
COc1ccc(C)cc1Nc1n[n+](-c2ccccc2)c(-c2cc(OC)c(OC)cc2Br)s1,58*,·,·,·
CN(C)CCOc1ccc(-c2c(-c3ccccc3)sc3ccccc23)cc1,38,100*,100*,51*
CCOc1ccc(CCNC(=O)c2ccc(CS(=O)Cc3ccc(Cl)cc3)o2)cc1 (configuration not stated),0,-8,95*,2
CCCOc1ccc(S(=O)(=O)Nc2ccc3c(c2)N(CC)C(=O)C(C)(C)CO3)cc1,8,·,·,·
COc1cc2ccccc2cc1C(=O)N(CCN(C)C)c1nc2c(OC)ccc(OC)c2s1,46*,-10,-30,-8
CCOc1ccc(NC(=O)CC(NCc2ccccn2)C(=O)O)cc1 (configuration not stated),96*,-1,5,2
O=C(Nc1nc(-c2nc3ccccc3s2)cs1)c1ccc(Br)s1,-4,·,·,·
O=C(Nc1ccccc1I)c1ccc2c(c1)OCCO2,-6,·,·,·
NC(N)=Nc1ccc(C=C2C=Cc3ccccc32)cc1,42*,·,·,·
CCOC(=O)[C@@H]1[C@H]2COc3ccccc3[C@H]2N2C(=O)N(c3ccc(F)cc3)C(=O)[C@]12C,-12,·,·,·
COc1ccc(C(=O)NC(=S)Nc2ccc(N3CCOCC3)cc2)cc1Cl,33,-3,99*,18
